Screening results from PubChem.
ClpP mod = qHTS Assay for Activators of ClpP. Potency, µM (top dose mostly 57.5 µM), inactives show at the top dose activity change, negative = active. ATP-dependent Clp protease proteolytic subunit (Bacillus subtilis (strain 168)), P80244. purified B. subtilis ClpP, FRET peptide cleavage, 20 min. 1.9% of 340,000 active; active means well fitted falling curve with a large enough effect; inconclusive means small, poorly fitted or top-dose-only effect; inactive means no such curve, though single readings can be large or run the other way; further: potency means the concentration at half of the fitted maximal effect; the source files actives as falling curves though it sought activators and does not explain the sign; nearly all actives have a fitted effect of over 65% in size
Target sequence (P80244 whole entry, looked up): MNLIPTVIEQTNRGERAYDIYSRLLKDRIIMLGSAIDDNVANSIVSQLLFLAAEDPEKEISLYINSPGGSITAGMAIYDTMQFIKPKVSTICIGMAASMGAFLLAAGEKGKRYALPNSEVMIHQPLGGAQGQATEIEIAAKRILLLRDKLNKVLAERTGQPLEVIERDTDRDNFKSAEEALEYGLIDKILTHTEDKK
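Purified B. subtilis ClpP, 10 microg/mL final in Tris/HCl pH8 with KCl, BSA, glycerol and Tween-20, cleaved an Abz/nitrotyrosine-quenched decapeptide. Fluorescence (ex 320, em 430) was read at 0 and 20 min at room temperature. Delta was normalized to 5.8 microM ADEP and DMSO/no-enzyme controls.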
DT40 TDP1 no CPT = qHTS for Inhibitors of human tyrosyl-DNA phosphodiesterase 1 (TDP1): qHTS in cells in absence of CPT | DT40 Tdp1-/- hTDP1 cells, no CPT, ATP luminescence, 48 h | Potency, µM (doses to about 46.2 µM), for the others: at the top dose activity change, negative = growth inhibition, usual class: inhibitors | 15% of 420,000 active | AID 686978, 2013; further: potency means the concentration at half of the fitted maximal effect; on the % scale 0 is the no-effect control and ±100 the full control effect; nearly all actives have a fitted effect of over 55% in size
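DT40 Tdp1-/-;hTDP1 cells, no CPT (DMSO vehicle only), 400 cells/well; compounds pin-transferred; ≥48 hr, 37 °C; CellTiter-Glo 30 min RT dark, luminescence read.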
DRD3 agonist = qHTS of D3 Dopamine Receptor Agonist: qHTS | D(3) dopamine receptor (Homo sapiens), P35462 | D3R DiscoveRx beta-arrestin cells, luminescence, 90 min | max activation, % | 0.58% of 410,000 active | AID 652048, 2013; in the data active means max activation above about 30%; further: 0% is about no effect
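Cells at 1500/well, incubated overnight, then treated with pinned compounds (dopamine as control) for 90 min at 37 degrees C. DiscoveRx reagent added for 30 - 60 minutes at room temperature; luminescence read.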
DRD3 antagonist = qHTS of D3 Dopamine Receptor Antagonist: qHTS. D(3) dopamine receptor (Homo sapiens), P35462. D3R cells, DiscoveRx beta-arrestin luminescence, antagonist mode; stronger effect = lower value. 2.5% of 360,000 active. max response, negative = inhibition, %; in the data active means max response below about -50%; inconclusive means no clear call, values can overlap the other calls; further: on the % scale 0 is the no-effect control and ±100 the full control effect
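Cells expressing the human receptor were seeded at 1500 cells/well, incubated overnight at 37 degrees C in 5% CO2, then exposed to library compounds with dopamine controls for 90 minutes at 37 degrees C before luminescent detection.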
IL1B secr inh = qHTS for Inhibitors of Inflammasome Signaling: IL-1-beta AlphaLISA Primary Screen | 4.7% of 360,000 active | THP-1 LPS/ATP IL-1B secretion, AlphaLISA, 16 h; stronger effect = lower value | activity change, % at 57.5 µM; in the data active means activity change below about -50%; inconclusive means mostly about -30% to -49%; further: on the % scale 0 is the no-effect control and ±100 the full control effect
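Secreted IL-1B measured by AlphaLISA bead assay after 16 h compound exposure of THP-1 cells; compounds (final up to 57.5 uM) added 1 h before LPS (250 ng/mL) and ATP (1.25 mM) stimulation; lower signal means less secretion.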
TDP1 cell CPT = qHTS for Inhibitors of human tyrosyl-DNA phosphodiesterase 1 (TDP1): qHTS in cells in presence of CPT. AID 686979, 2013. Potency, µM (series often up to 46.2 µM), without a hit: top-dose activity change, negative = growth inhibition, actives largely listed as inhibitors. chicken DT40 Tdp1-/-;hTDP1 cells + 20 nM CPT, ATP luminescence, 48 h. 12% of 420,000 active; further: potency means the concentration at half of the fitted maximal effect; on the % scale 0 is the no-effect control and ±100 the full control effect; nearly all actives have a fitted effect of over 55% in size
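Chicken DT40 Tdp1-/- cells stably complemented with human TDP1 were seeded at 400 cells/well in medium containing 20 nM camptothecin, exposed to pin-transferred compounds, and grown at 37 °C for at least 48 hr. Viability was read as ATP luminescence.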
* marks the source's active call; other numbers are inactive results; ? = inconclusive; / = not tested or not shown; [ ] = dose if it differs, or a comment. A selection: hits, their analogues and other compounds. The true share with any hit is near 21%. Unless noted, the call rests on the fitted dose curve; in most records, active means well fitted inhibition curve with a large enough effect; inconclusive means small, poorly fitted or top-dose-only effect; inactive means flat fitted curve, though single readings scatter.

SMILES | ClpP mod | DT40 TDP1 no CPT | DRD3 agonist | DRD3 antagonist | IL1B secr inh | TDP1 cell CPT
Cc1ccc(C(=O)Nc2cccc(NC(=O)c3ccc(C)cc3)n2)cc1 | / | ? | 6 | 11 | 21 | -11%
Cc1ccc(S(=O)(=O)CC(CN2CCCCC2)N2CCCCC2)cc1 (configuration not stated) | / | 13µM* | -14 | -68* | -98* | ?
COc1ccc(CNc2nc(NCc3ccc(OC)cc3)c3[nH]cnc3n2)cc1 | -15% | 29µM* | 56* | 73 | 10 | ?
O=C(CN1C(=O)C2(SCC(=O)N2c2cccc(F)c2)c2ccccc21)NCCc1ccccc1 (configuration not stated) | 2% | 23µM* | -2 | / | / | -29%
COc1ccc(C(=O)CSc2nnc(-c3ccccn3)n2Cc2ccco2)cc1 | 0% | ? | -1 | 7 | 10 | -9%
CC(=O)Nc1ccc(OCCCN2CCC(C(O)(c3ccccc3)c3ccccc3)CC2)cc1 | 1% | ? | -12 | -104* | 8 | ?
COCCCNC(=O)C[C@H]1C[C@H](C(=O)N2CCOCC2)[C@@]2(CCC3CCCC3)c3[nH]c4cc(-c5ccco5)ccc4c3CCN2C1=O | 4% | ? | -12 | 1 | ? | ?
Nc1sc(-c2ccccc2)cc1C(=O)N1CCNCC1 | -5% | -25% | -21 | -54* | ? | ?
O=C(CSc1nc2cc(C(=O)O)ccc2c(=O)n1-c1ccc(F)cc1)Nc1ccc(F)c(F)c1F | -17% | -25% | -8 | -10 | 6 | -10%
CC(=O)Nc1ccc(NC(=O)CSc2ncc(C(=O)Nc3ccc(Cl)cc3)c(=O)n2C)cc1 | -8% | ? | 3 | -5 | 4 | ?
CCOc1ccc2nc(N3CCC(C(=O)NC4CCCCC4)CC3)sc2c1 | 0% | ? | 6 | 26 | 21 | ?
Cn1c(SCC(=O)c2ccc3c(c2)Cc2ccccc2-3)nnc1-c1ccccc1 | -10% | 29µM* | 3 | 5 | -13 | -29%
CSCC[C@H](NS(=O)(=O)c1ccc(C)cc1)C(=O)N1CCC(C(=O)N[C@H](C(=O)O)c2ccccc2)CC1 | -3% | 0% | -9 | 3 | 8 | 13%
O=C(NCCCN1CCCC1=O)c1cc(S(=O)(=O)N2CCN(c3ccccc3)CC2)ccc1Cl | 28µM* | ? | 4 | 6 | -9 | ?
Cc1nc(C(=O)Nc2cccc(Cl)c2Cl)nn1-c1cc(OC(C)C)c(Cl)cc1Cl | ? | ? | -12 | -30 | 0 | -21%
COCCNC(=O)c1ccc(CS(=O)(=O)c2ccc(Cl)cc2)o1 | -1% | 3% | -4 | -24 | 19 | -4%
COc1ccc(CN(C)S(=O)(=O)c2nnc(NC(=O)c3ccccc3OC)s2)cc1OC | -5% | ? | 2 | 23 | 9 | ?
CCOC(=O)C1CCN(Cc2cc(=O)oc3c(C)c(C)ccc23)CC1 | -3% | ? | 14 | -15 | 11 | ?
O=C(Nc1nc(-c2ccccc2)cs1)Nc1ccc(F)cc1F | 1% | 9.2µM* | 6 | 12 | -16 | 9.2µM*
COc1ccc(-c2csc(NC(=O)CCNC(=O)c3ccco3)n2)cc1OC | -1% | 16µM* | 2 | 17 | -18 | ?
COc1ccc(CN2CCOc3ccc(CN4CCC(Oc5cccnc5)CC4)cc3C2)cc1C | / | ? | / | / | / | -10%[9.04 µM]
